# Experimental data reported in paper PMC7862700, “An all-to-all approach to the identification of sequence-specific readers for epigenetic DNA modifications on cytosine”.
# Assays:
# Test in all cases: DAPPL (digital affinity profiling via proximity ligation, sequencing); 10 mM Tris-HCl pH 7.5, 50 mM NaCl, 1 mM DTT, 4% glycerol, room temperature, 30 min; GST-TFs on glutathione beads, 16-mer random dsDNA library, 0.1% formaldehyde crosslink after washing; high values mean tight binding
# FLI1 = biological target: T1, FLI1 (Homo sapiens, UniProt Q01543 1-452); details: protein: recombinant; tags: N-terminal GST; dsDNA, one strand shown
# T1 sequence: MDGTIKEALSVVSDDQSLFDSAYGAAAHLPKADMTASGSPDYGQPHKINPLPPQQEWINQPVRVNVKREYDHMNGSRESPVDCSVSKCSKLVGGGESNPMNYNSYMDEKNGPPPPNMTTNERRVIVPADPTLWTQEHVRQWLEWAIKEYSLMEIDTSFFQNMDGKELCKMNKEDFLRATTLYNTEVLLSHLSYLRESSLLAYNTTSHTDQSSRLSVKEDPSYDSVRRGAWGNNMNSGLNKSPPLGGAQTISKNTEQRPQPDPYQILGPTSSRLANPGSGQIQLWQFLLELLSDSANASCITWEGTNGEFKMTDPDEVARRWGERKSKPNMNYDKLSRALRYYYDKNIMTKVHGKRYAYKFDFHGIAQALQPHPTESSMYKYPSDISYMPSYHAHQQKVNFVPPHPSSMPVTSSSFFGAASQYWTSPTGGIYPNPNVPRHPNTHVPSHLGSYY
# How it was run: (§1)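 Sequencing on an Illumina NextSeq500 followed washing, crosslinking with 0.1% formaldehyde, proximity ligation (BsaI/T4 ligase, 1 h, 37 °C) and PCR amplification of pools that had been incubated for 30 min at room temperature with 200 nmole of a random double-stranded 16-mer DNA library in Tris/NaCl/DTT/glycerol buffer. Each pool held DNA-barcoded human transcription factors, expressed in yeast as GST fusions and captured on glutathione beads, plus a tag-only sample. Binding signal is a hexamer's read frequency for a factor divided by its frequency in the tag-only sample.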
# ELK1 = biological target: T2, ELK1 (Homo sapiens, UniProt P19419 1-428); details: protein: recombinant; tags: N-terminal GST; dsDNA, one strand shown
# T2 sequence: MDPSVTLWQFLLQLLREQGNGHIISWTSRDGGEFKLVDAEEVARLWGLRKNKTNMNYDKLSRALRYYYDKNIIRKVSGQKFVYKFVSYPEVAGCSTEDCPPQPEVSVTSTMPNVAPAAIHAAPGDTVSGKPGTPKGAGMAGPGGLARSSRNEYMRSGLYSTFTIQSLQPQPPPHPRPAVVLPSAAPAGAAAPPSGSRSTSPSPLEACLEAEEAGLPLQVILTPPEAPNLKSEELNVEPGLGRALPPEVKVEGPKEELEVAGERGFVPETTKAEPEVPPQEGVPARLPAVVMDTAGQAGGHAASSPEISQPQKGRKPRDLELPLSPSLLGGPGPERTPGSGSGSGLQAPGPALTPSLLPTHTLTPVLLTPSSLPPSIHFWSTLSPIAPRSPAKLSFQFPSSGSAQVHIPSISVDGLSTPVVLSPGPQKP
# How it was run: as §1
# GABPA = biological target: T3, GABPA (Homo sapiens, UniProt Q06546 1-454); details: protein: recombinant; tags: N-terminal GST; dsDNA, one strand shown
# T3 sequence: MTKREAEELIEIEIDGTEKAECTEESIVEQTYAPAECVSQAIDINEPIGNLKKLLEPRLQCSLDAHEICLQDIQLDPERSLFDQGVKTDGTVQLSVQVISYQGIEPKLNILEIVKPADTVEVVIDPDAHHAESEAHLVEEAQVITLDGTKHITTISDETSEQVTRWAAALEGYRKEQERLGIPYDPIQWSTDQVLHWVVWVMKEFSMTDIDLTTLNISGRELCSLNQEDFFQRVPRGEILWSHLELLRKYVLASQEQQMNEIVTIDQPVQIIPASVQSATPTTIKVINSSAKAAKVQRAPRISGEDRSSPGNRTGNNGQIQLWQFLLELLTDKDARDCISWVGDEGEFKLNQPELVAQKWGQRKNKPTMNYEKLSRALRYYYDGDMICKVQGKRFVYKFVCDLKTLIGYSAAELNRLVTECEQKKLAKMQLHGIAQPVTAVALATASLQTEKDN
# How it was run: as §1
# ERG = biological target: T4, ERG (Homo sapiens, UniProt P11308 1-479); details: protein: recombinant; tags: N-terminal GST; dsDNA, one strand shown
# T4 sequence: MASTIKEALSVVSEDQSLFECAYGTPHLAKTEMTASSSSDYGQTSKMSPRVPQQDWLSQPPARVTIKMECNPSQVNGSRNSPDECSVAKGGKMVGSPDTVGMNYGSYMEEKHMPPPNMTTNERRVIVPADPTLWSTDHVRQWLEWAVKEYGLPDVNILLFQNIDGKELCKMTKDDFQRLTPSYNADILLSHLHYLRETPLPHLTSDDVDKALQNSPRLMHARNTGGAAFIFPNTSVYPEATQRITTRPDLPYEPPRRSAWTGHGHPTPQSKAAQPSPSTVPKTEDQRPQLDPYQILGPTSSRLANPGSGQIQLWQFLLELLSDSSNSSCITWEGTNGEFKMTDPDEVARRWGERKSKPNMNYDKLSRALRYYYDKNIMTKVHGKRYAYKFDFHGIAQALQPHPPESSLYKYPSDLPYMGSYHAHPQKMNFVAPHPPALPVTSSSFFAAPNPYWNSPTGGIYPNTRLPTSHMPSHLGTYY
# How it was run: as §1
# ELF1 = ELF1 (Homo sapiens, UniProt P32519 1-619); details: protein: recombinant; tags: N-terminal GST; dsDNA, one strand shown
# Chain of ELF1 (P32519 whole entry): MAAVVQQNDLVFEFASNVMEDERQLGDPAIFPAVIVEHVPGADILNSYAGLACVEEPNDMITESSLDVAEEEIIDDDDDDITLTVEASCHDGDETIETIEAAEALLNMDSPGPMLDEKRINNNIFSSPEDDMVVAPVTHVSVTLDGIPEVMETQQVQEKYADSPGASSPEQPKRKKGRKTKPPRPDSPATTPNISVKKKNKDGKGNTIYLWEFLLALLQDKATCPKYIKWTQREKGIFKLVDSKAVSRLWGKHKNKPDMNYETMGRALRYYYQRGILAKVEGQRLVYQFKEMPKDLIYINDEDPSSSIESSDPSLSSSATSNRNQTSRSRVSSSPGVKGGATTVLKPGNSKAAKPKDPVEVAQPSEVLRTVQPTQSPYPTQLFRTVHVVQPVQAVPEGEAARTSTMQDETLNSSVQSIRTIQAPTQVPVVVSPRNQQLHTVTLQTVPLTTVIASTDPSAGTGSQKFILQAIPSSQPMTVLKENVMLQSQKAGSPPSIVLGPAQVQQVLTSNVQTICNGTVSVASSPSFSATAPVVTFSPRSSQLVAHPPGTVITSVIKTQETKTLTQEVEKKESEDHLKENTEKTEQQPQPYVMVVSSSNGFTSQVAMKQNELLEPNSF
# How it was run: as §1
# EHF = biological target: T5, EHF (Homo sapiens, UniProt Q9NZC4 1-300); details: protein: recombinant; tags: N-terminal GST; dsDNA, one strand shown
# T5 sequence: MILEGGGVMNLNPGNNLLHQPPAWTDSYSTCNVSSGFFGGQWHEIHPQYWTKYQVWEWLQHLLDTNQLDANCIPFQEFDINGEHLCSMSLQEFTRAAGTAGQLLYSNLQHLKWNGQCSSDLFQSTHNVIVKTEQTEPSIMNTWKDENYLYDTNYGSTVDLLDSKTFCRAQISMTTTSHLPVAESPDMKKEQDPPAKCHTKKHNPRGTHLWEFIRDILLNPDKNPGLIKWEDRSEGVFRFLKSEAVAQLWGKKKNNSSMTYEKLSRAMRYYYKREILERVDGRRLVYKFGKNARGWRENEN
# How it was run: as §1
# SPI1 = SPI1 (Homo sapiens, UniProt P17947 1-270); details: protein: recombinant; tags: N-terminal GST; dsDNA, one strand shown
# How it was run: as §1
# SPIB = SPIB (Homo sapiens, UniProt Q01892 1-262); details: protein: recombinant; tags: N-terminal GST; dsDNA, one strand shown
# Chain of SPIB (Q01892 whole entry): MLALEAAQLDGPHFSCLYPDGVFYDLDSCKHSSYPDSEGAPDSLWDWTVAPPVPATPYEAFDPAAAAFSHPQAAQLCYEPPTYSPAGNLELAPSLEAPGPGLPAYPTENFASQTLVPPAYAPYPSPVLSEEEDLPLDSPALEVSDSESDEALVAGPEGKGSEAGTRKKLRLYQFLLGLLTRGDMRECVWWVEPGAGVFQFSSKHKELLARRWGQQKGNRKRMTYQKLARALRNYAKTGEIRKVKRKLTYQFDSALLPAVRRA
# How it was run: as §1
# ELK3 = biological target: T6, ELK3 (Homo sapiens, UniProt P41970 1-407); details: protein: recombinant; tags: N-terminal GST; dsDNA, one strand shown
# T6 sequence: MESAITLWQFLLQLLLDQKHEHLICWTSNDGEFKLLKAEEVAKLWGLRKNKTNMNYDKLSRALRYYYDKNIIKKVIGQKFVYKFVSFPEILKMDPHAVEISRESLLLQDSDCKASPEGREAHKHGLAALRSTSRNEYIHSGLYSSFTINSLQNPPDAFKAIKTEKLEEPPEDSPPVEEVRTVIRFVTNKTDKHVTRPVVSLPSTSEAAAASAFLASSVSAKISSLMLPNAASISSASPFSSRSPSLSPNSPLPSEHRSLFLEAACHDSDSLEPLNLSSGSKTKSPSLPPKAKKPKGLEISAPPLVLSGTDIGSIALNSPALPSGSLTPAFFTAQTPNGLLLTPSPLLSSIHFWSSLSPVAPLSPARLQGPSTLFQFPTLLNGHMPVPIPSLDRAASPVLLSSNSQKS
# How it was run: as §1
# FEV = biological target: T7, FEV (Homo sapiens, UniProt Q99581 1-238); details: protein: recombinant; tags: N-terminal GST; dsDNA, one strand shown
# T7 sequence: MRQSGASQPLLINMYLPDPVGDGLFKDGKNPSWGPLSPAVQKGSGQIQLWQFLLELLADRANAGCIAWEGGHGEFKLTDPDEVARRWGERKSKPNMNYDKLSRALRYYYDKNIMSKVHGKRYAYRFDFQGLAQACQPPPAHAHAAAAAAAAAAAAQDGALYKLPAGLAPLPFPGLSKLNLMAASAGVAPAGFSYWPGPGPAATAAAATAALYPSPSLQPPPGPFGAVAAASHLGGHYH
# How it was run: as §1
# ETV5 = ETV5 (Homo sapiens, UniProt P41161 1-510); details: protein: recombinant; tags: N-terminal GST; dsDNA, one strand shown
# Chain of ETV5 (P41161 whole entry): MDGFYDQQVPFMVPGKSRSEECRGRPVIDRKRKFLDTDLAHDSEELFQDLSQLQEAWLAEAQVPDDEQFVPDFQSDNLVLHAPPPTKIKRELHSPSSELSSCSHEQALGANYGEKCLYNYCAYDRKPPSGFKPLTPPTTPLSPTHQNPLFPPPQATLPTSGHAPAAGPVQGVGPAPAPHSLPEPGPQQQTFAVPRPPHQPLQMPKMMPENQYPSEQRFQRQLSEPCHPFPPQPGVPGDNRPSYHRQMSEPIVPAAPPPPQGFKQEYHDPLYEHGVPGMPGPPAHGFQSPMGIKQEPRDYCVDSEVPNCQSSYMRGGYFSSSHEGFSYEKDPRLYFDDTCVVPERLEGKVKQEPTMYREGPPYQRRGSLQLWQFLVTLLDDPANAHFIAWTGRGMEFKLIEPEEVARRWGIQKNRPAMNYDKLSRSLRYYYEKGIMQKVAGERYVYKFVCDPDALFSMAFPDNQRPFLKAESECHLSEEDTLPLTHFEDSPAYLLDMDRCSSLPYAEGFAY
# How it was run: as §1
# HSF1 = HSF1 (Homo sapiens, UniProt Q00613 1-529); details: protein: recombinant; tags: N-terminal GST; chain copies: 3; dsDNA, one strand shown
# Chain of HSF1 (Q00613 whole entry): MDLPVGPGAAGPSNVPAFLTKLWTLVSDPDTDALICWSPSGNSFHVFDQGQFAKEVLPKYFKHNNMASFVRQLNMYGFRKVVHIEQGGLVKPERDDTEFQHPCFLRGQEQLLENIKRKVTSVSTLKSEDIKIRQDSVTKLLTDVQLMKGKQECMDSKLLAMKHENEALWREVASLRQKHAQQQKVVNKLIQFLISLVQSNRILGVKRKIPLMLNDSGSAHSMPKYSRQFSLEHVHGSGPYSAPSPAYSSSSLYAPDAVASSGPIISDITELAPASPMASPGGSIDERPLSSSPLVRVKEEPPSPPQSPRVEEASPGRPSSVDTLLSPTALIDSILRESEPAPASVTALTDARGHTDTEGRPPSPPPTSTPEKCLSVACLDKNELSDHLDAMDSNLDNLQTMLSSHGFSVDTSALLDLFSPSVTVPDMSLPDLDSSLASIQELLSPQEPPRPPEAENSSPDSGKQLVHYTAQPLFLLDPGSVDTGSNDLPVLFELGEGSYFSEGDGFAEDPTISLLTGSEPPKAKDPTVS
# How it was run: as §1
# SPIC = biological target: T8, SPIC (Homo sapiens, UniProt Q8N5J4 1-248); details: protein: recombinant; tags: N-terminal GST; dsDNA, one strand shown
# T8 sequence: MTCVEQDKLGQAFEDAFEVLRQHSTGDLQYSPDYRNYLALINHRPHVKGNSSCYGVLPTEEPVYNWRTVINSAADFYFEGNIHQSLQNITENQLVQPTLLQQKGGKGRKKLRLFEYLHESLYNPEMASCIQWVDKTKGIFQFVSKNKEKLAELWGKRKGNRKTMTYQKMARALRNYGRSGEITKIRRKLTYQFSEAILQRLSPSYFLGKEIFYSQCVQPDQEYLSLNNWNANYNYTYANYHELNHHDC
# How it was run: as §1
# ELF4 = ELF4 (Homo sapiens, UniProt Q99607 1-663); details: protein: recombinant; tags: N-terminal GST; dsDNA, one strand shown
# Chain of ELF4 (Q99607 whole entry): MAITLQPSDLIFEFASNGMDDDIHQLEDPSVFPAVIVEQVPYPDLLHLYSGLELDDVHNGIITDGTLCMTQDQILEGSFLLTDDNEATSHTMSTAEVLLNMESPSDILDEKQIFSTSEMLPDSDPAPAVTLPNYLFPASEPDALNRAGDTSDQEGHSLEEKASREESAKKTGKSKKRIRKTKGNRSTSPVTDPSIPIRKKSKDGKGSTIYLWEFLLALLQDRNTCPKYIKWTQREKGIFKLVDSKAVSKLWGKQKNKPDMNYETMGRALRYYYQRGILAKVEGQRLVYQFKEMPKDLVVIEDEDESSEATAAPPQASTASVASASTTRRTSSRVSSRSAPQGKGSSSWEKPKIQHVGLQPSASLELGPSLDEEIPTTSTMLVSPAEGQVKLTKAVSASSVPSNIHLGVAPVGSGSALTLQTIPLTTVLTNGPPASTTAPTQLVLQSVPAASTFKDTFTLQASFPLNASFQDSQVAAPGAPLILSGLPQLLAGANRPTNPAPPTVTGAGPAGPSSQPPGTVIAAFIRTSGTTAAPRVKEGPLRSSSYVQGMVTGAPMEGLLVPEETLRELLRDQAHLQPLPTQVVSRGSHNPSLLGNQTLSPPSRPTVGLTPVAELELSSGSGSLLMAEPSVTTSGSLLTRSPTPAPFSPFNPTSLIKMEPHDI
# How it was run: as §1
# ELK4 = biological target: T9, ELK4 (Homo sapiens, UniProt P28324-2 1-405); details: protein: recombinant; tags: N-terminal GST; dsDNA, one strand shown
# T9 sequence: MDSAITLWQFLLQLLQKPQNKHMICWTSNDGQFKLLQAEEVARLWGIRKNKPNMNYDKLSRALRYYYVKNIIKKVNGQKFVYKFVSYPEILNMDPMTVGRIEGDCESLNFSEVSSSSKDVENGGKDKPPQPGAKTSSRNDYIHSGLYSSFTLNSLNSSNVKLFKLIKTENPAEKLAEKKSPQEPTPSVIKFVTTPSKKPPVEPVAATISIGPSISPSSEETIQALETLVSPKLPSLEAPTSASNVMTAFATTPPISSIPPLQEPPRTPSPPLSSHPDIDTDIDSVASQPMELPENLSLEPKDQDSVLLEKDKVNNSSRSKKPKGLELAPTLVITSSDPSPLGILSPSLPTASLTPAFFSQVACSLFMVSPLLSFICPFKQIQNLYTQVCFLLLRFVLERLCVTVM
# How it was run: as §1
# ETV2 = biological target: T10, ETV2 (Homo sapiens, UniProt O00321 1-342); details: protein: recombinant; tags: N-terminal GST; dsDNA, one strand shown
# T10 sequence: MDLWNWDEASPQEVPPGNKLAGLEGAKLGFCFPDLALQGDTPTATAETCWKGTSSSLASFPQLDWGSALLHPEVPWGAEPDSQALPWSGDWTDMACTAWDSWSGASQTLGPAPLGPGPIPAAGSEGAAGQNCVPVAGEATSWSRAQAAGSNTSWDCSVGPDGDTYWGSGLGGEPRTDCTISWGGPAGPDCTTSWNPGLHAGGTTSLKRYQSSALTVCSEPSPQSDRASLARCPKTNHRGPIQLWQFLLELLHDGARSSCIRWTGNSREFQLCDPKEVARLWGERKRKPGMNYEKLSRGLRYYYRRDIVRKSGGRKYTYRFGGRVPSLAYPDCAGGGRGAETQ
# How it was run: as §1
# ELF3 = biological target: T11, ELF3 (Homo sapiens, UniProt P78545 1-371); details: protein: recombinant; tags: N-terminal GST; dsDNA, one strand shown
# T11 sequence: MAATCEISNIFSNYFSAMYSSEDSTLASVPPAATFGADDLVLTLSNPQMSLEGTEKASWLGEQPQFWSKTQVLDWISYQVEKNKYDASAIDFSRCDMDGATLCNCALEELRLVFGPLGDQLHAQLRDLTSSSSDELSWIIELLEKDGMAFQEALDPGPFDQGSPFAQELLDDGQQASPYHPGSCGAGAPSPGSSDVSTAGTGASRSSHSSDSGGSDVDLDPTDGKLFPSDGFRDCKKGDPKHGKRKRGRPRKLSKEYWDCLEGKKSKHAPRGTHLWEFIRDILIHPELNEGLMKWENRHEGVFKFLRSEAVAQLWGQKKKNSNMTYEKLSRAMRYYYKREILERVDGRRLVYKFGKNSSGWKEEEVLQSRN
# How it was run: as §1
# CRX = CRX (Homo sapiens, UniProt O43186 1-299); details: protein: recombinant; tags: N-terminal GST; dsDNA, one strand shown
# Chain of CRX (O43186 whole entry): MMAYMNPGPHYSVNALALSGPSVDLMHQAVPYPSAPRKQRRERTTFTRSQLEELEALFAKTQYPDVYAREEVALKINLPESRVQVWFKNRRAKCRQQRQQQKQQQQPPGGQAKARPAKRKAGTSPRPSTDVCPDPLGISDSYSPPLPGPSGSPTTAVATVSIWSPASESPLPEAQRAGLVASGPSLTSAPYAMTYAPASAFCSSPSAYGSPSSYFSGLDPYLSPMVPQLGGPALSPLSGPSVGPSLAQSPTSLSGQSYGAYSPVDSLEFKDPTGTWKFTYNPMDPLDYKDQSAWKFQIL
# How it was run: as §1
# ETV1 = ETV1 (Homo sapiens, UniProt P50549 1-477); details: protein: recombinant; tags: N-terminal GST; dsDNA, one strand shown
# Chain of ETV1 (P50549 whole entry): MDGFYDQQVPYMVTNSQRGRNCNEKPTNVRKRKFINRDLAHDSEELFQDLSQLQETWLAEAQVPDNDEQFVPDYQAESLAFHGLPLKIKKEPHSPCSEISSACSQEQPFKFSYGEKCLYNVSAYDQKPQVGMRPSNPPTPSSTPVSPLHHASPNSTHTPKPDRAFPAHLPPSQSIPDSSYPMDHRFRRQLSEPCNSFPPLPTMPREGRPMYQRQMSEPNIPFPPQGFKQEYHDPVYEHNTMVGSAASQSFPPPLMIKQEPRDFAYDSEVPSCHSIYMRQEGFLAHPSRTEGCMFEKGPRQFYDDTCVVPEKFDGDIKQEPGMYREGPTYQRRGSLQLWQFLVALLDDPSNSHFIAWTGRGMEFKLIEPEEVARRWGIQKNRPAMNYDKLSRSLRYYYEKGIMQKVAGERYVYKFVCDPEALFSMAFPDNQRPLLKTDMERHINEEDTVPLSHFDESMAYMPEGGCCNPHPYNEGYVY
# How it was run: as §1
sequence,measurement,setting,value
ATGTTT,binding signal,FLI1,"1.48 fold enrichment (6-mer frequency, TF over GST control)"
same,binding signal,ELK1,"1.37 fold enrichment (6-mer frequency, TF over GST control)"
same,binding signal,GABPA,"1.36 fold enrichment (6-mer frequency, TF over GST control)"
same,binding signal,ERG,"1.39 fold enrichment (6-mer frequency, TF over GST control)"
same,binding signal,ELF1,"1.41 fold enrichment (6-mer frequency, TF over GST control)"
same,binding signal,EHF,"1.41 fold enrichment (6-mer frequency, TF over GST control)"
same,binding signal,SPI1,"1.33 fold enrichment (6-mer frequency, TF over GST control)"
same,binding signal,SPIB,"1.38 fold enrichment (6-mer frequency, TF over GST control)"
same,binding signal,ELK3,"1.43 fold enrichment (6-mer frequency, TF over GST control)"
same,binding signal,FEV,"1.36 fold enrichment (6-mer frequency, TF over GST control)"
same,binding signal,ETV5,"1.4 fold enrichment (6-mer frequency, TF over GST control)"
same,binding signal,HSF1,"1.32 fold enrichment (6-mer frequency, TF over GST control)"
same,binding signal,SPIC,"1.27 fold enrichment (6-mer frequency, TF over GST control)"
same,binding signal,ELF4,"1.3 fold enrichment (6-mer frequency, TF over GST control)"
same,binding signal,ELK4,"1.37 fold enrichment (6-mer frequency, TF over GST control)"
same,binding signal,ETV2,"1.41 fold enrichment (6-mer frequency, TF over GST control)"
same,binding signal,ELF3,"1.34 fold enrichment (6-mer frequency, TF over GST control)"
same,binding signal,CRX,"1.26 fold enrichment (6-mer frequency, TF over GST control)"
same,binding signal,ETV1,"1.26 fold enrichment (6-mer frequency, TF over GST control)"
